# Measurements: PubChem BioAssay (NCATS)
# Records with an inconclusive call do not appear. A call without a number means that no potency is given here. Activity calls are given as the source filed them. The call rests on the fitted dose curve; in most records, active means well fitted curve in the direction sought with a large enough effect; inconclusive means small, poorly fitted or top-dose-only effect, or another doubt; inactive means no such curve, though single readings can be large; an effect the other way counts as inactive or inconclusive. Where a SMILES comes first, the peptide text is derived from it. The star is where a group is joined. AFC = O=c1cc(C(F)(F)F)c2ccc(N*)cc2o1
# Key:
# [1] = P-glycoprotein substrates identified in KB-3-1 adenocarcinoma cell line, qHTS therapeutic library screen (AID 1346986); further: nearly all actives have a fitted effect of over 60% in size;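 further: potency is for cytotoxicity meaning loss of cell viability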
# Procedure, shortened: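 Viability read by CellTiter-Glo after 72 h compound exposure in dose-response of KB-3-1 and KB-8-5-11 (P-gp-high) cells. Hits needed AC50 < 10 uM, >50% maximum response and curve class -1.1 to -2.4. Cherry-picks retested ± tariquidar, including pcDNA/MDR-19 HEK-293 pair.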
# [2] = P-glycoprotein substrates identified in KB-8-5-11 adenocarcinoma cell line, qHTS therapeutic library screen (AID 1346987); further: nearly all actives have a fitted effect of over 65% in size
# Procedure, shortened: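 Compounds are pinned in dose-response onto KB-8-5-11 cells (500 cells/well, colchicine-free medium) and left 72 h at 37 degree C. CellTiter-Glo luminescence then yields AC50 values.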
# Potency means the concentration at half of the fitted maximal effect.
structure (smiles),measurement,setting,value
CS(=O)(=O)c1ccc([C@H](CC2CCCC2)C(=O)Nc2nccs2)cc1,Potency,[1],inactive
CC(=O)N[C@@H](Cc1c[nH]c2ccccc12)C(=O)N[C@@H](CCC(=O)O)C(=O)N[C@@H](Cc1cnc[nH]1)C(=O)N[C@@H](CC(=O)O)C(=O)Nc1ccc2c(C(F)(F)F)cc(=O)oc2c1 (Ac-WEHD-{AFC}),Potency,[1],inactive
same,Potency,[2],inactive
CC(=O)O[C@@H]1c2c3c(cc(O)c2C(=O)O[C@@H]1C)O[C@@]1(C)[C@@H](O)C[C@H]2C(C)(C)C(=O)C=C[C@]2(C)[C@@H]1C3,Potency,[1],inactive
CCOC(=O)c1cc(C#N)c(N2CCC(C(=O)NS(=O)(=O)Cc3ccccc3)CC2)nc1C,Potency,[1],inactive
COc1c2cc(c(O)c1OC)-c1cc(ccc1O)CCC(O)CCCC2 (configuration not stated),Potency,[1],inactive
CCC(O)C(C)C1CCC(C(C)C(=O)O)O1 (configuration not stated),Potency,[1],inactive
same,Potency,[2],inactive
COc1cc2c3c(cc4ccccc4c3c1O)NC2=O,Potency,[1],inactive
C[C@H](NC(c1cccc2[nH]c(=O)c(=O)[nH]c12)P(=O)(O)O)c1ccc(Br)cc1 (some centres not stated),Potency,[1],inactive
same,Potency,[2],inactive
CC1(C)CC[C@]2(C(=O)O[C@@H]3O[C@H](CO)[C@@H](O)[C@H](O)[C@H]3O)CC[C@]3(C)C(=CCC4[C@@]5(C)C[C@@H](O)[C@H](O)[C@@](C)(CO)C5CC[C@]43C)C2[C@@H]1O (some centres not stated),Potency,[1],inactive
CC(C)(C)c1ccc(S(=O)(=O)Nc2ccc(Cl)cc2C(=O)c2cc[n+]([O-])cc2)cc1,Potency,[1],inactive
CCOc1cc(C)c(Cl)cc1S(=O)(=O)n1cnc2ccccc21,Potency,[1],inactive
CNC12CC3C[C@@](C)(C1)C[C@](C)(C3)C2,Potency,[1],inactive
Cc1cc(Nc2nc(NC(C)c3ncc(F)cn3)ncc2Cl)n[nH]1 (configuration not stated),Potency,[1],inactive
C=C1C[C@]23C[C@H]1CC[C@H]2C1=C[C@H]2OC(=O)[C@@](C)([C@H]1[C@@H]3C(=O)O)[C@H]2O,Potency,[1],inactive
COc1ccc(CNC(=O)c2cc(-c3cncc(C)c3)ncc2-c2nccs2)nc1OC,Potency,[1],inactive
CC(C)(F)C[C@@H](N[C@@H](c1ccc(-c2ccc(S(C)(=O)=O)cc2)cc1)C(F)(F)F)C(=O)NC1(C#N)CC1,Potency,[1],inactive
C=CC(C)(C)C12C=C(OC)C(=O)N3C(C(C)C)C(=O)NC31N(OC)c1ccccc12 (configuration not stated),Potency,[1],inactive
same,Potency,[2],inactive
O=C(O)CCCCCC[C@H]1C(=O)NC(=O)N1CC[C@@H](O)C1CCCCC1,Potency,[1],inactive
same,Potency,[2],inactive
CC1(C)CC[C@@]2(C(=O)O[C@@H]3O[C@H](CO)[C@@H](O)[C@H](O)[C@H]3O)C(C1)C1=CCC3[C@@]4(C)CC[C@@H](O[C@@H]5O[C@H](C(=O)O)[C@@H](O[C@@H]6OC[C@@H](O)[C@H](O)[C@H]6O)[C@H](O[C@@H]6OC[C@](O)(CO)[C@H]6O)[C@H]5O)C(C)(C)C4CC[C@@]3(C)[C@]1(C)C[C@H]2O (some centres not stated),outcome,[1],inactive [at 9.29 µM]
same,outcome,[2],inactive [at 9.29 µM]
COC(=O)[C@H](O)[C@H]1C(C)(C)[C@H](OC(=O)C(C)C)[C@@]2(O)C(=O)[C@]1(C)C1CC[C@]3(C)C(CC(=O)O[C@H]3c3ccoc3)[C@]13O[C@@H]32 (some centres not stated),Potency,[1],inactive
COC(=O)c1cc(OC)cc(OC)c1C(=O)c1c(OC)cc2c(c1O)C1CCCC(C)(O2)O1 (configuration not stated),Potency,[1],inactive
Cc1cc(Cl)ccc1COc1ccnn1-c1cc(C(=O)O)ccn1,Potency,[1],inactive
same,Potency,[2],inactive
C=C1[C@H](OC(C)=O)[C@H]2[C@@H](OC(C)=O)[C@](C)(OC(C)=O)C[C@]2(OC(C)=O)C(=O)[C@H](C)/C=C/C(C)(C)C(=O)[C@H](OC(=O)C(C)C)[C@H]1OC(C)=O,Potency,[1],inactive
C=C(C(=O)O)C1CCC2(C)CCCC(C)(O)C2C1 (configuration not stated),Potency,[1],inactive
COC(=O)C1=CO[C@@H](O[C@@H]2O[C@H](CO)[C@@H](O)[C@H](O)[C@H]2O)C2C1C(=O)C[C@H]2C (some centres not stated),Potency,[1],inactive
same,Potency,[2],inactive
COc1c2c(c(C)c3c1C(=O)OC3)OC1(C)CC(O)C(C(C)(C)O)C(C)(CCC(=O)O)C1C2 (configuration not stated),Potency,[1],inactive
Cc1nc(NC(=O)N2CCCC2C(N)=O)sc1-c1csc(C(C)(C)C)n1 (configuration not stated),Potency,[1],inactive
Cc1ccc(C(=O)Nc2noc3ccccc23)cc1,Potency,[1],inactive
same,Potency,[2],inactive
C[C@H](Nc1ncnc2nc[nH]c12)c1cc2ccc(F)cc2nc1-c1ccccn1,Potency,[1],inactive
same,Potency,[2],inactive
Nc1nc2c(ncn2[C@@H]2O[C@@H]3COP(=O)(O)O[C@H]3[C@H]2O)c(=O)[nH]1,Potency,[1],inactive
same,Potency,[2],inactive
CC1(C)C2CC(OC3OC(COC4OCC(O)(CO)C4O)C(O)C(O)C3O)C1(C)CC2O (configuration not stated),Potency,[1],inactive
O=C(/C=C/c1ccccc1)OC[C@]12O[C@H]1[C@@H](O)[C@@H]1C=CO[C@@H](O[C@@H]3O[C@H](CO)[C@@H](O)[C@H](O)[C@H]3O)[C@@H]12,Potency,[1],inactive
same,Potency,[2],inactive
COC(C(=O)N1Cc2[nH]nc(NC(=O)c3ccc(N4CCN(C)CC4)cc3)c2C1)c1ccccc1 (configuration not stated),Potency,[1],0.517 µM (active)
CC(=O)O[C@]1(C(C)=O)CC[C@H]2[C@@H]3C[C@H](C)C4=CC(=O)C=C[C@]4(C)[C@@]3(F)[C@@H](O)C[C@@]21C,Potency,[1],inactive
CC(=O)N1CCN(C(=O)Cc2ccc(Nc3ncc(F)c(Nc4ccc(C(=O)Nc5ccccc5Cl)cc4)n3)cc2)CC1,Potency,[1],2.91 µM (active)
COc1cc(C(=O)O)ccc1OC1OC(CO)C(O)C(O)C1O (configuration not stated),Potency,[1],inactive
O=C(OC1C=C(CO)C2C(OC3OC(CO)C(O)C(O)C3O)OC=CC12)c1ccc(O)cc1 (configuration not stated),Potency,[1],inactive
O=C(Nc1ccc(-c2ccncc2)cc1)N[C@H](CO)c1ccccc1,Potency,[1],inactive
O=C(O)[C@H](Cc1ccc(Nc2nccc3ccncc23)cc1)NC1=C(Br)C(=O)C12CCCCC2,Potency,[1],inactive
same,Potency,[2],inactive
CC(C)c1ccc(CO)cc1O[C@@H]1O[C@H](CO)[C@@H](O)[C@H](O)[C@H]1O,Potency,[1],inactive
same,Potency,[2],inactive
Cc1cc(=O)oc2c(C=O)c(O)ccc12,Potency,[1],inactive
same,Potency,[2],inactive
COc1cc2occc2c(O[C@@H]2O[C@H](CO)[C@@H](O)[C@H](O)[C@H]2O)c1CCC(=O)O,Potency,[1],inactive
same,Potency,[2],inactive
CC/C=C\CC1C(=O)C=CC1(CCCCCCCC(=O)O)OC(C)=O (configuration not stated),Potency,[1],inactive
same,Potency,[2],inactive
Cc1noc(=O)c2ccc(NC(=O)C(O)(CC(C)(C)c3cccc4c3OCC4)C(F)(F)F)cc12 (configuration not stated),Potency,[1],inactive
same,Potency,[2],inactive
C=C[C@@]12COC(=O)C(=C)C1[C@@H](O)[C@H](C(=C)C(=O)OC)[C@@H](OC(=O)C(=C)CO)C2 (some centres not stated),Potency,[1],inactive
same,Potency,[2],inactive
CC(=O)/C=C/[C@H]1[C@](C)(O)[C@@H](O)[C@H](OC(C)=O)C2C(C)(C)CCC[C@@]21C (some centres not stated),Potency,[1],inactive
same,Potency,[2],inactive
CC1CC(O)/C=C/C(O)C(O)CC(=O)Cc2c(Cl)c(O)cc(O)c2C(=O)O1 (configuration not stated),Potency,[1],inactive
same,Potency,[2],inactive
CC1(C)CC[C@]2(C(=O)O[C@@H]3O[C@H](CO)[C@@H](O)[C@H](O)[C@H]3O)CC[C@]3(C)C(=CCC4[C@@]5(C)C[C@@H](O)[C@H](O)C(C)(C)C5[C@H](O)C[C@]43C)[C@@H]2[C@@H]1O (some centres not stated),Potency,[1],inactive
same,Potency,[2],inactive
CC1=C2C(O)C(=O)OC(c3ccoc3)C2(C)CCC1O (configuration not stated),Potency,[1],inactive
same,Potency,[2],inactive
CC1(C)CCC2(C(=O)OC3OCC(O)C(O)C3O)CCC3(C)C(=CCC4C5(C)CC(O)C(OC6OC(COC7OCC(O)C(O)C7O)C(O)C(O)C6O)C(C)(C)C5CCC43C)C2C1 (configuration not stated),outcome,[1],inactive [at 9.29 µM]
same,outcome,[2],inactive [at 9.29 µM]
CC(CO)C1CCC2(C)CC3C(CO)CC(O)C3C(C)(O)C/C=C/12 (configuration not stated),Potency,[1],inactive
same,Potency,[2],inactive
CCn1c(=O)c(-c2ccn[nH]2)cc2c(C)nc(N)nc21,Potency,[1],3.66 µM (active)
same,Potency,[2],2.91 µM (active)
CC1(C)C[C@H](O)C[C@@]2(C)OC(=O)C=C12,Potency,[1],inactive
same,Potency,[2],inactive
O=C(Nc1ccn[nH]1)c1c(F)cccc1F,Potency,[1],inactive
same,Potency,[2],inactive
CC/C=C\CCO[C@@H]1O[C@H](CO[C@@H]2OC[C@H](O)[C@H](O)[C@H]2O)[C@@H](O)[C@H](O)[C@H]1O,Potency,[1],inactive
same,Potency,[2],inactive
CC(C)(O)/C=C/CC(C)(O)C1C(O)CC2(C)C3CCC4C(C)(C)C(=O)CCC4(C)C3CCC12C (configuration not stated),Potency,[1],inactive
same,Potency,[2],inactive
CC(C)=C/C=C\[C@H](C)[C@H]1CC[C@]2(C)C[C@@H]3C(C)=CC(=O)C3/C(CO)=C\C[C@@H]12 (some centres not stated),Potency,[1],inactive
same,Potency,[2],inactive
Cc1ccc(-c2ccc3c(ccc4sc5c(c43)NC[C@@H](C)NC5=O)n2)cn1,Potency,[1],inactive
same,Potency,[2],inactive
CC1OC(O[C@H]2CC[C@@]3(C)C(CC[C@]4(C)C3CC=C3C5CC(C)(C)CC[C@]5(C(=O)OC5OC(CO)C(OC6OC(COC7OCC(O)C(O)C7O)C(O)C(O)C6O)C(O)C5O)CC[C@]34C)C2(C)C)C(O)C(O)C1OC1OCC(OC2OCC(O)C(O)C2O)C(O)C1O (some centres not stated),outcome,[1],inactive [at 9.29 µM]
same,outcome,[2],inactive [at 9.29 µM]
C=C(C)C1CCC2(C(=O)O[C@@H]3O[C@H](CO[C@@H]4O[C@H](CO)[C@@H](O)[C@H](O)[C@H]4O)[C@@H](O)[C@H](O[C@@H]4O[C@@H](C)[C@H](O)[C@@H](O)[C@H]4O)[C@H]3O)CCC3(C(=O)O)C(CCC4C5(C)CCC(O)C(C)(C)C5CCC43C)C12 (some centres not stated),outcome,[1],inactive [at 9.29 µM]
same,outcome,[2],inactive [at 9.29 µM]
CC12CCC(=O)C=C1C(O)CC1C2C(O)CC2(C)C1CC[C@]2(O)C(=O)CO (some centres not stated),outcome,[1],inactive [at 9.29 µM]
same,outcome,[2],inactive [at 9.29 µM]
COC(=O)CCc1cc2ccoc2c(OC)c1O[C@@H]1O[C@H](CO)[C@@H](O)[C@H](O)[C@H]1O,Potency,[1],inactive
same,Potency,[2],inactive
C[C@H]1C(=O)N2c3ccccc3[C@@]3(O)C[C@@H]4C(=O)N[C@](C)(c5nc6ccccc6c(=O)n54)N1[C@@H]23,Potency,[1],inactive
same,Potency,[2],inactive
COC(=O)C1=CO[C@@H](O[C@@H]2O[C@H](CO)[C@@H](O)[C@H](O)[C@H]2O)[C@H]2[C@@H]1C=C[C@@]21C=C([C@H](C)O)C(=O)O1,Potency,[1],inactive
same,Potency,[2],inactive
